The values below come from PubChem BioAssay (NCATS).

Results filed as inconclusive are left out. A call without a number means that no potency is given here. Active and inactive are the calls of the source. Calls follow the shape of the dose curve; as a rule, active = well fitted cell-killing curve with a large enough effect; inconclusive = small, poorly fitted or top-dose-only effect; inactive = flat fitted curve, though single readings scatter.

This test can be described thus: qHTS of pediatric cancer cell lines to identify multiple opportunities for drug repurposing: Primary screen for DAOY cells (AID 1347090). Also: nearly all actives have a fitted effect of over 55% in size. Particulars: DAOY medulloblastoma viability, CellTiter-Glo luminescence, 48 h; series mostly up to 46 µM. The procedure, abridged: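 Eight- or eleven-point concentration series, 48 h treatment at 37 degrees C in growth media; readout CellTiter-Glo luminescence. Potency and efficacy were taken from the concentration-response curves.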
For `COc1ccc2c(c1)c(CC(=O)OC/C=C(\C)CC/C=C(\C)CCC=C(C)C)c(C)n2C(=O)c1ccc(Cl)cc1`, the Potency result is “inactive”.
Next, `CCCN(CCC)C(=O)C(CCC(=O)OCCCN1CCN(CCOC(=O)Cc2c(C)n(C(=O)c3ccc(Cl)cc3)c3ccc(OC)cc23)CC1)NC(=O)c1ccccc1` (stereo not given): “inactive”.
As to `CC[N+](CC)(CC)CCOC(=O)C(C1CCCC1)C1CCCC1`, the Potency result was “inactive”.
Regarding `CC(NC(CCc1ccccc1)C(=O)O)C(=O)N1C(=O)N(C)CC1C(=O)O` (stereo not given), the Potency result is “inactive”.
Next, `CC(C)(C)c1ccc(C(=O)CCCCl)cc1`: “inactive”.
In the case of `CC[N+]1(CC)CCC(=C(c2ccccc2)c2ccccc2)C1C` (stereo not given) it was “inactive”; in that of `CCCc1c2oc(C(=O)O)cc(=O)c2cc2c(=O)cc(C(=O)O)n(CC)c12`, “inactive”; in that of `C#Cc1ccc(-c2ccccc2F)cc1`, “inactive”.
Consider `COC(=O)/C=C\C(=O)OC`, for which the Potency result was “inactive”.
In the case of `CC(=O)O[C@H]1CC[C@@]2(C)C(=CC[C@@H]3[C@@H]2CC[C@]2(C)C(C(C)=O)=CC[C@@H]32)C1` it was “inactive”; in that of `CCC[C@H](N[C@@H](C)C(=O)N1[C@H](C(=O)O)C[C@@H]2CCCC[C@@H]21)C(=O)OCC`, “inactive”.
Next, `C[N+](C)(CCOc1ccccc1)Cc1cccs1`: “inactive”; `CCCCOC(=O)CCCCCCCCC(=O)OCCCC`: “inactive”.
Next, `CC1(C)O[C@@H]2C[C@H]3[C@@H]4C[C@H](F)C5=CC(=O)C=C[C@]5(C)[C@@]4(F)[C@@H](O)C[C@]3(C)[C@]2(C(=O)CO)O1`: “inactive”; `CO/N=C(/C(=O)N[C@@H]1C(=O)N2C(C(=O)[O-])=C(C[n+]3ccn4ncccc43)CS[C@H]12)c1nsc(N)n1`: “inactive”.
